PubChem BioAssay
Activity calls are given as the source filed them.

How the values were obtained:
[1] = small molecules captured by biotinylated probe aFSTL3 – biochemical, small-molecule microarray, fluorescence 635/667, stem cell growth factor project, primary screen (AID 1064); conditions: higher = more signal;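 note: measures binding of the biotinylated anti-FSTL3 antibody to printed compounds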
[2] = binders from COS7 lysate, DM2A8 probe, primary screen, torsin A project, cell lysate, small-molecule microarray, fluorescence 635/667 (AID 1065); conditions: higher = more signal, COS7 lysate expressing mutant human TOR1A
[3] = small molecules captured by biotinylated probe aFGF2 – biochemical, small-molecule microarray, fluorescence 635/667, stem cell growth factor project, primary screen (AID 1067); conditions: higher = more signal;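 note: measures binding of biotinylated aFGF2 protein to printed compounds on slides; z-score merges feature fluorescence and signal-to-noise across triplicate slides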
[4] = small molecules captured by biotinylated probe aFGF10 – biochemical, small-molecule microarray, fluorescence 635/667, stem cell growth factor project, primary screen (AID 1071); conditions: higher = more signal;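 note: score merges 667 nm spot intensity and signal to noise from triplicate slides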
[5] = molecular target: Neurogenic locus notch homolog protein 2 (Homo sapiens) (UniProt Q04721); experiment: small molecules binding Notch2 protein – biochemical, small-molecule microarray, 635 nm fluorescence, stem cell growth factors, primary screen (AID 1073); conditions: higher = more signal
[6] = molecular target: Pro-neuregulin-1, membrane-bound isoform (Homo sapiens) (UniProt Q02297); experiment: small molecules binding neuregulin-1 protein – biochemical, small-molecule microarray, fluorescence 635/667, psychiatric disease protein project, primary screen (AID 1075); conditions: NRG1 binding, 635 nm fluorescence, higher = more signal;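 note: score combines 667 nm spot fluorescence with signal to noise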
[7] = system: Neuregulin-1 EGF-like domain; experiment: small molecules binding NRG1 EGF domain – biochemical, small-molecule microarray, 635 nm fluorescence, primary screen (AID 1081); conditions: higher = more signal;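 note: binding of the protein to compounds printed on small-molecule microarray slides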
[8] = FRG1 expression reporter modulators in myotubes – cell-based, C2C12 myotubes, firefly/Renilla luciferase, luminescence, FRG1 inhibition for FSHD, primary screen (AID 1084); conditions: FRG1 promoter luciferase, higher = more signal, called active from +8 up or from −8 down
[9] = small molecules captured by biotinylated probe aFST – biochemical, small-molecule microarray, fluorescence 635/667, stem cell growth factor project, primary screen (AID 1086); conditions: higher = more signal;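 note: score merges 667 nm fluorescence with signal-to-noise of each printed compound spot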
[10] = binders of probe aHhip on microarray, primary screen, stem cell growth factor project, biochemical, small-molecule microarray, fluorescence 635/667 (AID 1087); conditions: higher = more signal;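 note: score merges spot fluorescence at 667nm with spot signal to noise ratio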

Neurogenic locus notch homolog protein 2 (Homo sapiens), sequence (Q04721 whole entry, looked up, canonical isoform): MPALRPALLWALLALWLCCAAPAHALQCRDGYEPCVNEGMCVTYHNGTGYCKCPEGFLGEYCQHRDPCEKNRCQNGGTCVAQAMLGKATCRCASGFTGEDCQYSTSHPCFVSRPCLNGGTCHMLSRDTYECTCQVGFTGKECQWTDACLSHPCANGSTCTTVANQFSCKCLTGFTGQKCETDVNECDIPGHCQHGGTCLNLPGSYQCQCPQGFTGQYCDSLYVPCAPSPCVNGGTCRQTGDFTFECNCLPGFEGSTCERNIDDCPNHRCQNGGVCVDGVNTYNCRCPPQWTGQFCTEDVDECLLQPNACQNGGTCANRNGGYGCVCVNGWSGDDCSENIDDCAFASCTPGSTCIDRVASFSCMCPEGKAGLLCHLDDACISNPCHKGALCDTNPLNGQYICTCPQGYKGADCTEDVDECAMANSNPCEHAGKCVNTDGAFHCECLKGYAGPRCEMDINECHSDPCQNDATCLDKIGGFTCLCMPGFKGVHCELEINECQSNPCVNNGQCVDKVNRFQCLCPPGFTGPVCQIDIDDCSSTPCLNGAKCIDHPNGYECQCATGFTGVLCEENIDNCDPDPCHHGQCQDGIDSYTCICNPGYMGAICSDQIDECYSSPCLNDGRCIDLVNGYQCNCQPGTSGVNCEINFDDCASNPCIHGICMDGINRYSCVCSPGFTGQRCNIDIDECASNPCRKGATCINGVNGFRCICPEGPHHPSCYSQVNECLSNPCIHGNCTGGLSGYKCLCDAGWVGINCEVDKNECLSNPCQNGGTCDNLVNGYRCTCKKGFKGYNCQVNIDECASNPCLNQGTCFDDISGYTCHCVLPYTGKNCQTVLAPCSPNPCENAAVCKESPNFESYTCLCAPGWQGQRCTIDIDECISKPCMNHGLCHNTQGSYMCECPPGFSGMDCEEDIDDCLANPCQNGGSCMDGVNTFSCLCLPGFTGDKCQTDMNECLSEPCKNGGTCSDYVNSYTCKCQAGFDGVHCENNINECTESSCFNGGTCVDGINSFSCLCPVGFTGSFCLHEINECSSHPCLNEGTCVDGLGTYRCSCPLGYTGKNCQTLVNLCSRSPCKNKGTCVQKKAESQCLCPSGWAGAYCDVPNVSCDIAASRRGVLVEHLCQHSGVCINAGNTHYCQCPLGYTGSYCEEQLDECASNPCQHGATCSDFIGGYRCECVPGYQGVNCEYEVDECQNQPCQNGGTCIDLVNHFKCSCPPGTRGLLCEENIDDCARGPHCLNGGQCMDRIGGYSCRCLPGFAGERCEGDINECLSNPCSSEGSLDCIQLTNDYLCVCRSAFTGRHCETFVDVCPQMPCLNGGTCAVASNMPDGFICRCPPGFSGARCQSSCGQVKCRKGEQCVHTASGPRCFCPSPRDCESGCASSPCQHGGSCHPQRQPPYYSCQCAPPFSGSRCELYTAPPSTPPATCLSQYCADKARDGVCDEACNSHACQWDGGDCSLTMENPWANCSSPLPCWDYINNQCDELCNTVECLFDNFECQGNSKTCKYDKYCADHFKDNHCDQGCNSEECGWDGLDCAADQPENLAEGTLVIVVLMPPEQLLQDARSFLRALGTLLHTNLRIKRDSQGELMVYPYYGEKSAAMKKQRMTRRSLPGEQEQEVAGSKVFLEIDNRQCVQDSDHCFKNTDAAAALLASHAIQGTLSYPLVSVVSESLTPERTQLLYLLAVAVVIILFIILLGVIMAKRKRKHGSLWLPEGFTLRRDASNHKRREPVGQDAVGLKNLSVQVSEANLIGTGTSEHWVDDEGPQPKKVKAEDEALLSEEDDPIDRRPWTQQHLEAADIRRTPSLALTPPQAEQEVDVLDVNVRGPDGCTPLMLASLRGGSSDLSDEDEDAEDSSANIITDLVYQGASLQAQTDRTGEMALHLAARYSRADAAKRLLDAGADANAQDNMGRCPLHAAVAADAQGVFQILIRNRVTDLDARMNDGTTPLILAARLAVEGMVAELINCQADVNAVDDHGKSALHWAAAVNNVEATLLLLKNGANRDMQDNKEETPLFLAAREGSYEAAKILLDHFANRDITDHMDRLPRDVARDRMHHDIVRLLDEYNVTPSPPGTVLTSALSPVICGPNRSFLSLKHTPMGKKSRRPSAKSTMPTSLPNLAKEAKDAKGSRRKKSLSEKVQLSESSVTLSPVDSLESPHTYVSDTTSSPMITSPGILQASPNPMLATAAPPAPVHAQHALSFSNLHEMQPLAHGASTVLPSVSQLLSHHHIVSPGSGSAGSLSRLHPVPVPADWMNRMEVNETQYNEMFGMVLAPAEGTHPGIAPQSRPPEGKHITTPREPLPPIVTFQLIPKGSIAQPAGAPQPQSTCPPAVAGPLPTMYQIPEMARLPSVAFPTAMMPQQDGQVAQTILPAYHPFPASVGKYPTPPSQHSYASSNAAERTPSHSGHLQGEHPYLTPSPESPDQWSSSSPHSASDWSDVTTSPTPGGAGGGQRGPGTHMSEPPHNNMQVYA
Pro-neuregulin-1, membrane-bound isoform (Homo sapiens), sequence (Q02297 whole entry, looked up, the tested form may be a part, canonical isoform): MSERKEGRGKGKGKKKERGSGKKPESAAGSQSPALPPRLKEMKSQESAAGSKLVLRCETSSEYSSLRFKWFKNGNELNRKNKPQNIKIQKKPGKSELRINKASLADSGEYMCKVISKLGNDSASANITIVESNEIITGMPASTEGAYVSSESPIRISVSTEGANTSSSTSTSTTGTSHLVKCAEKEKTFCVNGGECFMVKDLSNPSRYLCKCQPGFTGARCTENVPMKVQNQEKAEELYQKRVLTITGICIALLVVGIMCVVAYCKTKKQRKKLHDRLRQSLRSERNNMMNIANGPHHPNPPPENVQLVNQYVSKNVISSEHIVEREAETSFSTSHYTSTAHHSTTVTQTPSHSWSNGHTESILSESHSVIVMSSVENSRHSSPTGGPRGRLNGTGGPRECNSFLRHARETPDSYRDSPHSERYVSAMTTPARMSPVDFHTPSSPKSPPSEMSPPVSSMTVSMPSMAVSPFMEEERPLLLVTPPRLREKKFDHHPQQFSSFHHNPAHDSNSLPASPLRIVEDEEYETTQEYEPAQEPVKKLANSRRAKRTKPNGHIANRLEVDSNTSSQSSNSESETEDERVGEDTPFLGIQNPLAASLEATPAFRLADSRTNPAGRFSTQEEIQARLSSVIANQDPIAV

SMILES	composite z-score [1]	composite z-score [2]	composite z-score [3]	composite z-score [4]	composite z-score [5]	composite z-score [6]	composite z-score [7]	z-score [8]	composite z-score [9]	composite z-score [10]
O=C1NC(=O)C2C1C=CC(C(O)c1ccc(F)cc1)N2Nc1ccccn1 (stereo not given)	0.22	0.472	-0.0634	0.354	0.999	0.906	0.957	0.632 (inactive)	0.0731	-0.284
CC(C)CNC(=O)[C@@H]1c2ccccc2C(=O)N(C2Cc3ccccc3C2)[C@H]1c1ccc(CO)cc1	0.192	-0.372	-0.0737	0.261	-0.51	1.29	1.39	-1.56 (inactive)	-0.316	-0.166
NCCCC[C@@H]1NC(=O)[C@H]2C[C@@H](C(=O)NCc3ccc(F)cc3)[C@@H](c3cccc(OCCO)c3)N2C1=O	-0.261	0.357	-0.0262	0.527	0.772	1.09	1.33	-0.0673 (inactive)	0.182	-0.0994
CC(C)C[C@@H]1NC(=O)[C@H]2C[C@@H](C(=O)NCCCCCNC(=O)CS)[C@@H](c3ccc(O)cc3)N2C1=O	-0.208	0.929	0.283	0.834	0.74	1	1.3	-0.232 (inactive)	0.0724	-0.236
CCc1cccc(NC(=O)O[C@H]2[C@H](OC(=O)Nc3ccc4c(c3)OCO4)[C@H](OC(=O)Nc3ccc4c(c3)OCO4)[C@@H](OC)O[C@@H]2CO)c1	0.0053	0.052	-0.0158	0.263	0.603	0.979	1.32	4.53 (inactive)	0.318	-0.0645
C#CCN=C(N)N	-0.504	0.147	-0.127	0.209	0.389	0.748	1.01	0.007 (inactive)	0.224	-0.226
Cc1ccc(S[C@]2(C(=O)NC3CC3)CC(=O)N(Cc3cc(C(F)(F)F)cc(C(F)(F)F)c3)[C@@H]2c2ccc(CO)cc2I)cc1	0.385	1.11	0.21	0.0945	-0.262	0.212	1.27	0.528 (inactive)	0.457	-0.494
COC(=O)[C@@]1(Cc2ccc(OC)cc2)[C@H]2c3cc(C(=O)N4CCCC4)n(CCc4ccc(OC)c(Br)c4)c3C[C@H]2CN1C(=O)c1ccccc1	1.02	-0.116	0.159	0.929	1.04	2.17	1.44	1.25 (inactive)	0.546	0.21
CC(C)C[C@@H]1NC(=O)C([C@@H](C)OCc2ccccc2)NC(=O)[C@@]23C(=O)N[C@@H](Cc4ccccc4)C2[C@H](C)[C@@]2(C)O[C@H]2C3/C=C/CC/C=C/CNC1=O (stereo not given in full)	-0.38	0.924	-0.0841	0.379	0.319	1.11	0.979	1.49 (inactive)	0.0793	-0.353
CCCC=C(CCC)[C@@H](NC(=O)c1ccco1)c1ccc(C(=O)OC)cc1	0.0801	0.127	0.209	0.72	1.52	1.65	1.2	0.467 (inactive)	0.594	-0.0507
CC(C)[Si](C#CCCCC#N)(O[C@H](c1ccccc1)c1cn([C@H](C)c2ccccc2)nn1)C(C)C	-0.207	0.268	-0.0538	0.505	0.792	0.816	0.726	-2.24 (inactive)	0.612	-0.214
CCOC(=O)C[C@H]1[C@H](OC(=O)c2ccc(C(=O)c3ccccc3)cc2)[C@@H](NC(=O)c2ccc3ccccc3c2)c2cc(OCCCO)ccc2N1C(=O)c1ccc2ccccc2n1	-0.432	0.761	-0.101	0.746	0.5	0.43	0.53	0.476 (inactive)	0.392	-0.151
CC(C)CNC(=O)[C@@H]1c2ccccc2C(=O)N(Cc2ccccc2)[C@H]1c1ccc(CO)cc1	1.12	0.886	0.0173	-0.0403	-1.04	0.935	0.76	-0.504 (inactive)	-0.469	-0.118
CC(C)(C)N1CC=CC23O[C@@H]4/C=C\CCCOC(=O)C4[C@H]2C(=O)N(CCCCCCO)[C@@H]3C1=O (stereo not given in full)	0.509	-0.342	-0.208	-0.056	-1.12	1.1	0.781	-1.09 (inactive)	-0.392	-0.0618
COc1ccc(CCNC(=O)[C@@H]2c3ccccc3C(=O)N(CC34CC5CC(CC(C5)C3)C4)[C@H]2c2ccc(CO)cc2)cc1	-0.227	0.0668	0.257	0.239	0.703	1.09	1.24	-1.89 (inactive)	-0.0095	0.0972
C=CCN1C(=O)[C@]2(O[C@H](CCO)[C@@H]([Si](C)(C)c3ccc(OC)cc3)[C@@H]2C)c2ccccc21	-0.277	-0.313	-0.144	-0.314	-0.599	0.174	0.122	-3.89 (inactive)	-0.488	-0.0933

SMILES	composite z-score [1]	composite z-score [2]	composite z-score [3]	composite z-score [4]	composite z-score [5]	composite z-score [6]	composite z-score [7]	z-score [8]	composite z-score [9]	composite z-score [10]
CN(C)CCCCNC(=O)[C@H]1C[C@H]2C(=O)N[C@@H](Cc3ccccc3)C(=O)N2[C@H]1c1cccc(OCCO)c1	0.863	0.46	-0.158	-0.436	-0.252	0.136	0.606	3.32 (inactive)	-0.549	0.0092
CO[C@H]1O[C@H](CO)[C@@H](OC(=O)Nc2ccccc2)[C@@H]2OC(=O)[C@H](Cc3ccccc3)C/C=C/C[C@@H](Cc3ccccc3)C(=O)O[C@@H]12	0.146	0.779	0.0732	0.775	1.48	1.14	1.04	-1.64 (inactive)	0.654	-0.0296
C=C(COC)/C(=C/C[C@H](OC(=O)c1ccncc1)c1cccc(OCCO)c1)c1cnc2ccccc2c1	-0.125	0.544	-0.103	0.427	1.41	1.3	1.28	2.63 (inactive)	0.841	-0.134
CN1C(=O)C2C=CC(C(O)c3ccc(-c4ccccc4)s3)N(Nc3ccccc3)C2C1=O (stereo not given)	0.876	0.358	0.0754	0.454	1.67	1.43	1.09	0.0583 (inactive)	1.15	0.245
CC(C)c1ccc(NN2C(C(O)C(C)C)C=CC3C(=O)N(c4ccccc4)C(=O)C32)cc1 (stereo not given)	0.733	0.237	0.225	0.707	1.55	1.92	1.31	-0.0025 (inactive)	1.3	-0.208
C=C(/C(=C/C[C@@H](OC(C)=O)c1ccccc1OCCO)c1cc(C(=O)OC)ccc1OC)C(C)C	-0.101	0.179	-0.049	0.643	0.632	0.685	0.5	0.178 (inactive)	-0.145	-0.312
CCOC(=O)C1=C[C@@H](C(C)(C)C)N(S(=O)(=O)c2ccc(C)cc2)[C@H]1c1ccccc1Cl	0.284	0.534	0.122	0.624	1.61	1.25	1.14	-2.24 (inactive)	1.07	0.0401
C=CCC(OC(C)=O)[C@@H]1[C@@H](N(Cc2ccc(-c3ccccc3)cc2)C(=O)c2ccc(C)cc2)c2cc(OCCCO)ccc2N1C(=O)c1ccc2ccccc2c1 (stereo not given in full)	-0.233	0.0822	-0.116	-0.148	-0.168	-0.138	-0.405	-2.01 (inactive)	0.482	-0.0427
CN1C(=O)C2C(C1=O)C1C=C(c3ccc(CO)cc3)C2C(c2cccs2)N1C (stereo not given)	0.085	0.429	-0.0578	0.0934	-0.0125	0.885	1.04	1.63 (inactive)	-0.075	-0.137
CN(C)C(=O)[C@]1(Cc2ccccc2)N=C(c2ccc(OCCCO)cc2)O[C@@H]1c1ccccc1	-0.129	0.984	0.0376	1.08	1.46	1.78	1.28	-0.306 (inactive)	0.952	0.127
Cc1ccc(S[C@]2(C(=O)NCCN3CCOCC3)CC(=O)N(C3CCCCC3)[C@@H]2c2ccc(CO)cc2I)cc1	-1.01	0.866	-0.0687	0.841	0.955	1.61	1.22	-2.05 (inactive)	0.259	-0.279
CCCCC(=C=CC[C@@H](O)c1ccc(OCCO)cc1)C[C@@H](O)c1ccccn1	-0.0136	1.23	-0.0473	0.314	0.0751	0.0517	1.15	-0.838 (inactive)	0.111	0.16
COC(=O)C1=CC(CCCO)=CC(c2ccc(CN3CCCC3)cc2)N(Cc2sc3ccccc3c2Cl)C=C1C(=O)OC (stereo not given)	0.688	2.31	0.321	1.31	1.73	2.43	1.32	-0.591 (inactive)	1.21	0.167
CC1CC/C=C\[C@H]2OC34C=CCN(CCN5CCOCC5)C(=O)[C@H]3N(CCCCCCO)C(=O)[C@@H]4C2C(=O)O1 (stereo not given in full)	-0.0847	-0.686	-0.129	-0.445	-0.894	-0.539	1.44	0.647 (inactive)	-0.493	-0.171
C=CCNC(=O)[C@H]1[C@@H]2C(=O)O[C@@H](c3ccccc3)[C@@H](c3ccccc3)N2[C@@H](c2ccc(O)cc2)[C@]12C(=O)Nc1ccc(C#CC3=CCCCC3)cc12	-0.713	2.01	-0.0449	0.447	0.706	0.0212	1.18	-0.195 (inactive)	-0.166	0.199
